This is a sample that favours compounds with a hit; in the whole collection about 21% have one here.
Cycloheximide cs = counter-screen hit for Shiga toxin inhibitors, cycloheximide. AID 2314. hit rate 12% among 300,000. cell reporter, cycloheximide protein synthesis inhibition counterscreen. max response, %; in the data active = max response mostly above about 13%, no sharp cut-off; inactive = mostly below about 14%; also: read at 38.3 µM for the half of the compounds with a filed dose; 0% is about no effect
Shiga toxin inh = inhibitors of Shiga toxin in Vero cells | Vero cells, Shiga toxin protein synthesis inhibition reporter | inhibition, % at 38.7 µM | hit rate 9.2% among 290,000; in the data active = inhibition mostly above about 28%, no sharp cut-off; inactive = mostly below about 43%; also: 0% is about no effect
Pf growth 48h = inhibits P. falciparum growth in the first generation, 48 h. P. falciparum luciferase growth in erythrocytes, 48 h. Potency, µM (series often up to 28.7 µM), for the others: top-dose activity change, negative = inhibition, actives largely listed as inhibitors. hit rate 5.9% among 310,000; also: potency is read from the fitted curve at half-maximal effect; % is scaled to controls: 0 for no effect and ±100 for the full control effect
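Luciferase-expressing P. falciparum in infected erythrocytes (2% hematocrit, 0.1% parasitemia final) in RPMI 1640/0.5% Albumax were exposed to compound for 48 hours at 37 C, 5% CO2; growth read as luminescence.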
Pf growth 96h = P. falciparum growth inhibition at 96 hour, primary screen for plastid delayed-death inhibitors | AID 504834 | P. falciparum luciferase reporter growth, 96 h | Potency, µM (top dose mostly 28.7 µM), for the others: at the top dose activity change, negative = inhibition, hits mostly inhibitors | hit rate 6.9% among 320,000; also: potency is read from the fitted curve at half-maximal effect; % is scaled to controls: 0 for no effect and ±100 for the full control effect
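P. falciparum expressing integrated firefly luciferase grown in erythrocytes (2% hematocrit, 0.05% parasitemia final) with compounds for 96 hours at 37 C, 5% CO2. Growth inhibition read as loss of luminescence after adding luciferase detection reagent.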
HCV inhibitor = blocks hepatitis C virus | Huh7.5.1 HCVcc-Cre infection, luciferase reporter, 44 h | Potency, µM (highest dose often 41.8 µM), without a hit: at the top dose activity change, negative = inhibition, actives largely listed as inhibitors | hit rate 3.4% among 340,000 | AID 651820; also: potency is read from the fitted curve at half-maximal effect; % is scaled to controls: 0 for no effect and ±100 for the full control effect
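Reporter virus HCVcc-Cre (~0.5 moi) infects cells exposed to compound; seeding density 1,000 cells/well with 4 h settling beforehand. Luminescence, 15 sec read, taken 44 h post-infection following a 15 min RT substrate incubation.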
AMA1 RON2 block = inhibitors of Plasmodium falciparum AMA1-RON2 interaction; AlphaScreen AMA1-biotinylated RON2 peptide binding; Potency, µM (doses to about 58.2 µM), without a hit: at the highest dose activity change, negative = inhibition, usual class: inhibitors; AID 720542; hit rate 0.2% among 360,000;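 also: potency is read from the fitted curve at half-maximal effect; 0% = vehicle wells and -100% = peptide control; nearly all actives have a fitted effect of over 45% in size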
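AMA1 (3D7) with his tag at 25 nM final met compounds first, then biotinylated RON2 peptide at 25 nM; detection used donor plus acceptor beads, 10 µg/mL apiece, read by AlphaScreen after 30 min at room temperature.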
* marks the source's active call; other numbers are inactive results; i = inactive; ? = inconclusive; / = not tested or not shown; + = active, no number; [ ] = remark or other dose. Unless noted, calls follow the shape of the dose curve; as a rule, active = well fitted curve in the direction sought with a large enough effect; inconclusive = small, poorly fitted or top-dose-only effect, or another doubt; inactive = no such curve, though single readings can be large; an effect the other way counts as inactive or inconclusive.

SMILES	Cycloheximide cs	Shiga toxin inh	Pf growth 48h	Pf growth 96h	HCV inhibitor	AMA1 RON2 block
Cc1cc(/C=N/NC(=O)c2cccs2)c(C)n1-c1ccccc1	26*	11*	/	-70%	?	81%
O=C1c2ccccc2S(=O)(=O)N1Cc1cc(=O)n2ccsc2n1	-3	-2	?	13µM*	-4%	-10%
CCN(CC)CCCNC(=O)c1cc(Cl)c(NC(=O)C2=C(C)OCCS2)cc1OC	-1	-11	?	?	11µM*	-3%
O=C(O)c1cnc(-c2ccccc2)nc1C(F)(F)F	-2	-18	-2%	?	12%	-16%
CCOC(=O)c1c(C)c(C(=O)Nc2cc(F)ccc2F)c(C)n1C	-3	-4	56%	0%	1%	9%
Cc1nc(-c2ccc(Cl)cc2)sc1C1(C)CC(c2ccncc2)=NO1 (stereo unspecified)	/	/	/	/	-15%[8.37 µM]	-23%
COc1cc(C(=O)OCC(=O)N2CCOCC2)c([N+](=O)[O-])cc1OC	-3	-5	16%	-3%	1%	-7%
O=C(O)c1cccc(NC(=S)NC(NC(=O)c2cccc([N+](=O)[O-])c2)C(Cl)(Cl)Cl)c1 (stereo unspecified)	11*	21	107%	-8%	30%	-5%
CN1CCCN(C(=O)CC(c2ccccc2)c2ccccc2)CC1	-7	-5	-5%	31%	2%	5%
O=C(CN1CCOCC1)Nc1nc2ccc(Cl)cc2s1	22*	38	52%	26%	-9%	7%
N#Cc1ccc(-c2c(-c3ccccc3)ncc3cc(F)ccc23)cc1	/	/	?	?	?	-20%
COc1cc(Cl)c(C)cc1NC(=O)CSC1=NCCS1	/	/	/	/	?	93%
O=[N+]([O-])c1ccc(CNCc2cc(Cl)ccc2O)cc1	/	/	12µM*	?	?	67%
Cc1cc(F)cc(-c2cc(C(=O)NCc3ccco3)[nH]n2)c1	/	/	/	/	/	7%
CC(=O)c1ccc(-c2c(C)cc3oc(=O)cc(-c4ccccc4)c3c2C)cc1	30*	+	/	/	?	-17%
O=C(COc1ccccc1)Nc1cccc(-c2nc3cc4ccccc4cc3[nH]2)c1	70*	79*	117%	14%	7.1µM*	4%
C=CCn1c(C)cc(-c2csc(NCC)n2)c1C	43*	89*	?	?	10µM*	-21%
COC(=O)c1ccc(CC(=O)c2nc3ccccc3s2)cc1	20*	20	-8%	?	15%	35%
O=C(Cc1ccccc1[N+](=O)[O-])NCCc1ccc(F)cc1	1	3	3%	36%	-5%	7%
COc1ccc(CNC(=O)[C@H](C)N2C(=O)N3CCc4c([nH]c5ccc(OC)cc45)[C@@]3(C)C2=O)cc1	-3	2	?	?	?	-1%
O=C(Nc1ccc(Cl)cc1)Nc1nnc(SCc2ccccc2)s1	6	23	12%	?	3%	2%
COc1cccc(CC(=O)Nc2ccc3nc(C)sc3c2)c1	30*	11	13%	30%	-4%	-13%
COc1ccc(CNC(=S)NCc2ccc(OC)cc2)cc1	1	-3	7%	0%	-10%	6%
CN(C)c1cc(N/N=C\c2ccccc2)nc(N(C)C)n1	-2	8	?	-4%	?	-5%
Oc1ccc(Cl)cc1/C=C/c1ccc2cccc(O)c2n1	29*	61*	?	-5%	?	60%
CCOc1ccc(S(=O)(=O)N2CCN(C(=O)CN3C(=O)NC(C)(C)C3=O)CC2)cc1	/	/	-7%	-27%	19%	18%
Cc1ccccc1NC(=O)Cc1nc(COC(=O)c2cc([N+](=O)[O-])ccc2NCCO)cs1	/	/	?	?	8.9µM*	-6%
